Values joined by “and” are separate entries in the source; they are usually repeats but may differ in a detail not shown here. Equal entries are not always repeated. Inconclusive results are not listed. Active and inactive are the calls of the source. Unless noted, the call rests on the fitted dose curve; in most records, active means well fitted curve in the direction sought with a large enough effect; inconclusive means small, poorly fitted or top-dose-only effect, or another doubt; inactive means no such curve, though single readings can be large; an effect the other way counts as inactive or inconclusive.
Key:
[1] = P-glycoprotein substrates identified in KB-8-5-11 adenocarcinoma cell line, qHTS therapeutic library screen (AID 1346987); conditions: KB-8-5-11 (P-gp overexpressing) viability, CellTiter-Glo, 72 h; series mostly up to 44.5 µM; further: nearly all actives have a fitted effect of over 65% in size
In short: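 KB-8-5-11: colchicine-selected sub-line of KB-3-1 over-expressing P-gp; assay medium lacked colchicine. 72 h drug exposure at 37 degree C, CellTiter-Glo.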

[2] = NS1 protein of Zika virus - qHTS assay to identify small molecule inhibitors in human HEK 293 cells (AID 1347053); conditions: HEK293 ZIKV MR766 infection, NS1 TR-FRET, 24 h; series mostly up to 46.1 µM; further: nearly all actives have a fitted effect of over 55% in size
In short: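 Inhibition of NS1 expression was scored in HEK 293 cells given compound 1 h ahead of MR766 virus (MOI = 0.5). Following 24 h at 37 C, two anti-NS1 antibodies generated a TR-FRET signal, scaled between uninfected and infected controls.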

[3] = qHTS for Inhibitors of the Functional Ribonucleoprotein Complex (vRNP) of Lassa (LASV) Arenavirus: LASV Primary Screen - GLuc reporter signal (AID 1347082; calls by dose curve; tested in HEK293 reporter line; further: nearly all actives have a fitted effect of over 60% in size); conditions: LASV minigenome vRNP, Gaussia luciferase reporter; series mostly up to 57.5 µM
[4] = qHTS for Inhibitors of the Functional Ribonucleoprotein Complex (vRNP) of Lassa (LASV) Arenavirus: Viability assay - alamar blue signal for LASV Primary Screen (AID 1347083; calls by dose curve; tested in HEK293 reporter line; further: nearly all actives have a fitted effect of over 80% in size); conditions: cell viability, alamar blue fluorescence (LASV minigenome counter-screen); series mostly up to 57.5 µM
[5] = qHTS for Inhibitors of the Functional Ribonucleoprotein Complex (vRNP) of Lymphocytic Choriomeningitis Arenaviruses (LCMV): Viability assay - alamar blue signal for LCMV Primary Screen (AID 1347085; calls by dose curve; tested in HEK293 reporter line; further: nearly all actives have a fitted effect of over 80% in size); conditions: alamar blue viability counter-screen, LCMV vRNP screen cells; series mostly up to 57.5 µM
[6] = molecular target: Nucleoprotein (Lymphocytic choriomeningitis virus (strain Armstrong)) (UniProt P09992); test: qHTS for Inhibitors of the Functional Ribonucleoprotein Complex (vRNP) of Lymphocytic Choriomeningitis Arenaviruses (LCMV): LCMV Primary Screen - GLuc reporter signal (AID 1347086; calls by dose curve; further: nearly all actives have a fitted effect of over 70% in size); conditions: LCMV minigenome vRNP cell assay, Gaussia luciferase reporter; series mostly up to 57.5 µM
[7] = qHTS of pediatric cancer cell lines to identify multiple opportunities for drug repurposing: Primary screen for TC32 cells (AID 1347089); conditions: TC32 Ewing sarcoma viability, CellTiter-Glo luminescence, 48 h; series mostly up to 45.8 µM; further: nearly all actives have a fitted effect of over 60% in size
In short: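 In the primary qHTS, MIPE compounds were tested at 11 concentrations (0.78 nM to 46 µM) and NPC compounds at 8 (0.59 nM to 46 µM) on TC32 cells for 48 h. CellTiter-Glo luminescence gave viability.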

[8] = qHTS of pediatric cancer cell lines to identify multiple opportunities for drug repurposing: Primary screen for DAOY cells (AID 1347090); conditions: DAOY medulloblastoma viability, CellTiter-Glo luminescence, 48 h; series mostly up to 46 µM; further: nearly all actives have a fitted effect of over 55% in size
In short: (§1)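 Cell viability, CellTiter-Glo luminescence; 500-1,000 cells/well, 8- or 11-point titration, 48 h compound exposure at 37 degrees C, 5% CO2. Controls: DMSO neutral, bortezomib 2.3 µM final as positive.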

[9] = qHTS of pediatric cancer cell lines to identify multiple opportunities for drug repurposing: Primary screen for SJ-GBM2 cells (AID 1347091); conditions: SJ-GBM2 viability, CellTiter-Glo luminescence, 48 h; series mostly up to 46 µM
In short: as §1

[10] = qHTS of pediatric cancer cell lines to identify multiple opportunities for drug repurposing: Primary screen for A673 cells (AID 1347092); conditions: A673 Ewing sarcoma viability, CellTiter-Glo ATP luminescence, 48 h; series mostly up to 46 µM; further: nearly all actives have a fitted effect of over 45% in size
In short: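 48 h compound exposure, A673, 500-1,000 cells/well, 37 degrees C/5% CO2. MIPE: 11-point, 0.78 nM-46 µM; NPC: 8-point, 0.59 nM-46 µM (final). Readout CellTiter-Glo luminescence after 15 min RT.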

[11] = qHTS of pediatric cancer cell lines to identify multiple opportunities for drug repurposing: Primary screen for SK-N-MC cells (AID 1347093); conditions: SK-N-MC viability, CellTiter-Glo luminescence, 48 h; series mostly up to 46 µM
In short: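 Metabolically active cells were quantified by ATP-dependent luminescence (CellTiter-Glo, 15 min at room temperature) following 48 h treatment. Cells had been plated at 500-1,000 per well and settled for 5 h beforehand.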

[12] = qHTS of pediatric cancer cell lines to identify multiple opportunities for drug repurposing: Primary screen for BT-37 cells (AID 1347094); conditions: BT-37 viability, CellTiter-Glo luminescence, 48 h; series mostly up to 57.3 µM
In short: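 Following a 5-hour attachment period, cells at 500-1,000/well received compounds and were cultured for 48 hours. CellTiter-Glo was added and luminescence read to estimate viable, metabolically active cells.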

Measured: Potency
Potency means the concentration at half of the fitted maximal effect.

Nucleoprotein (Lymphocytic choriomeningitis virus (strain Armstrong)), sequence (P09992 whole entry, looked up): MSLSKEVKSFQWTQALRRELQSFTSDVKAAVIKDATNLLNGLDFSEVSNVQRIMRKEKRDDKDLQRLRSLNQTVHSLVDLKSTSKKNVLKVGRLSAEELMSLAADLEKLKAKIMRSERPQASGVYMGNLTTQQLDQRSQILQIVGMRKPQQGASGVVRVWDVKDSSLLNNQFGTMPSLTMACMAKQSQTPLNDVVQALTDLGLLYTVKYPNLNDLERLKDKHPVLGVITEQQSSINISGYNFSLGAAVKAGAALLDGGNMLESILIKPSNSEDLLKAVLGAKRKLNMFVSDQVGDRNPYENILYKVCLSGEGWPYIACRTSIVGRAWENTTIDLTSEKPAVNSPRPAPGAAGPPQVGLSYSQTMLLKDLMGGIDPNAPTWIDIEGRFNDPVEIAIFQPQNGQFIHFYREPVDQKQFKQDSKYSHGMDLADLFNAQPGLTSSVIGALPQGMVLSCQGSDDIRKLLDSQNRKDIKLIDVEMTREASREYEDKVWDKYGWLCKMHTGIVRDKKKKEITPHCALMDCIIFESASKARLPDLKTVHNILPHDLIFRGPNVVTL

O=C(O)CCCOc1ccc(Cl)cc1Cl
active: [10] 0.313 µM
inactive: [1] | [2] | [3] | [4] | [5] | [6] | [7] | [8] | [9] | [11] | [12]

CCOCCOC(C)=O
inactive: [1] | [2] | [3] | [4] | [5] | [6] | [7] | [8] | [9] | [10] | [11] | [12]

C[C@]12Cc3cn[nH]c3C[C@@H]1CC[C@@H]1[C@H]2CC[C@@]2(C)[C@H]1CC[C@]2(C)O
inactive: [1] | [2] | [3] | [4] | [5] | [6] | [7] | [8]
active: [10] 14.8 µM | [11] 469 nM

Nc1ccc(Sc2ccc(N)cc2)cc1
inactive: [1] | [2] | [3] | [4] | [5] | [6] | [7] | [8] | [9] | [11] | [12]

C1CCC(NC2CCCCC2)CC1
inactive: [1] | [2] | [3] | [4] | [5] | [6] | [7] | [8] | [9] | [10] | [11] | [12]

NC1=NC(=O)N2CC12 (stereo unspecified)
inactive: [1] | [2] | [3] | [4] | [5] | [6] | [7] | [9]
active: [12] 19.3 µM

COc1ccc(CC2NCCc3cc(OC)c(OC)cc32)cc1OC (stereo unspecified)
inactive: [1] | [2] | [3] | [4] | [6] | [7] | [8] | [9] | [12]

C[C@H]1CCCC=CC2C[C@H](O)C[C@@H]2[C@H](O)C=CC(=O)O1 (stereo partly specified)
active: [1] 1 nM | [3] 27.3 nM | [4] 24.3 nM | [5] 0.0193 µM | [6] 10.9 nM | [7] 13.1 nM | [11] 1 nM | [12] 0.001 µM
inactive: [2]

O=C1CCC[C@@H]2[C@H]3CCCN4CCC[C@@H](CN12)[C@@H]34
inactive: [1] | [2] | [3] | [4] | [5] | [6] | [8] | [10] | [11] | [12]

CC(=O)OCC1=C(C(=O)O)N2C(=O)[C@@H](N)[C@@H]2SC1
active: [10] 0.187 µM | [11] 23500 nM | [12] 1.22 µM
inactive: [1] | [2] | [3] | [4] | [5] | [6] | [7]

CC(=Cc1csc(C)n1)[C@@H]1C[C@H]2O[C@@H]2CCC[C@H](C)[C@@H](O)[C@@H](C)C(=O)C(C)(C)[C@@H](O)CC(=O)O1
inactive: [2] | [3] | [4] | [5] | [6]
active: [1] 1 nM | [7] 1.2 nM | [9] 1 nM | [11] 1 nM

CC(C)(C)NC[C@H](O)c1ccc(O)cc1Cl
inactive: [1] | [2] | [3] | [4] | [5] | [6] | [7] | [9] | [10] | [11] | [12]

C1=C2CCCN[C@H]2[C@@H]2C[C@H]1[C@@H]1CCCCN1C2
inactive: [1] | [2] | [3] | [4] | [5] | [6] | [7] | [12]

CS(=O)(=O)c1ccc(C(=O)C2C(=O)CCCC2=O)c([N+](=O)[O-])c1
inactive: [1] | [2] | [3] | [4] | [5] | [6] | [7] | [8] | [10] | [12]
active: [11] 1 nM

C=C1C[C@H]2[C@H]3CCC(=O)[C@@]3(C)CC[C@@H]2[C@@]2(C)C=CC(=O)C=C12
inactive: [1] | [2] | [3] | [4] | [5] | [6] | [7] | [9]

O=C1C(I)=CC(=C(c2cc(I)c(O)c(I)c2)c2ccccc2C(=O)O)C=C1I
inactive: [1] | [2] | [3] | [4] | [5] | [6] | [7] | [9] | [12]

O=S(=O)(CC1CS1)c1ccc(Oc2ccccc2)cc1 (stereo unspecified)
inactive: [1] | [2] | [3] | [4] | [5] | [6]
active: [10] 9.35 µM | [12] 19.3 µM

CN[C@@H](C)[C@H](O)c1ccccc1
inactive: [1] | [2] | [3] | [4] | [5] | [6] | [7] | [8] | [10] | [11] | [12]

CCN1CCN(C(=O)Cc2ccc(Nc3ncc(F)c(Nc4ccc(C(=O)Nc5ccccc5Cl)cc4)n3)cc2)CC1
active: [1] 2.96 µM and 1.16 µM | [2] 11.8 µM | [4] 4320 nM | [5] 6.85 µM | [8] 3.72 µM | [9] 2350 nM | [10] 2.96 µM | [11] 5260 nM | [12] 12.2 µM
inactive: [3]

O=[N+]([O-])c1cc([N+](=O)[O-])c2ccccc2c1
inactive: [1] | [2] | [3] | [4] | [6] | [7] | [8] | [9] | [10] | [12]
active: [11] 10900 nM

C#CC1(O)CCC2C3CCC4=CC(=O)CCC4(C)C3CCC21C (stereo unspecified)
inactive: [1] | [2] | [3] | [4] | [7] | [8] | [9] | [10] | [12]

C[C@]12COC(=O)C[C@@H]1CC[C@@H]1[C@H]2CC[C@@]2(C)[C@H]1CC[C@]2(C)O
inactive: [1] | [2] | [3] | [4] | [5] | [6] | [7] | [8] | [10] | [11] | [12]

CC[N+]1(CCOC(=O)C(O)(c2ccccc2)c2ccccc2)CCCCC1
inactive: [1] | [2] | [3] | [4] | [5] | [6] | [7] | [9] | [10] | [11] | [12]

From PubChem BioAssay (NCATS)
